Bioassay records deposited in PubChem BioAssay by several laboratories.
This is a sample that favours compounds with a hit; in the whole collection about 3.7% have one here.
tim23-1 inh: tim23-1 yeast growth inhibition | AID 463212 | inhibition, % at 20 µM | 330,000 compounds, 1.3% hits | S. cerevisiae tim23-1 growth, BacTiter-Glo luminescence, 24 h;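 active = growth inhibition of the mutant yeast at or above 50%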;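 note: temperature-sensitive mutant grown at 25 °C; plate controls were DMSO-treated mutant yeast for no effect and medium wells lacking yeast for full effect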
tim10-1 inh: tim10-1 yeast growth inhibition; S. cerevisiae tim10-1 ts strain growth, BacTiter-Glo, 24 h; inhibition, % at 20 µM; 330,000 compounds, 2.2% hits; AID 463190;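 active = inhibition of at least 40%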;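 note: mutant grown at 25 °C; 0% = DMSO wells with yeast and 100% = wells holding no yeast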
PfHsp90 yeast 2: inhibits growth of yeast expressing Plasmodium falciparum Hsp90 | AID 504621 | inhibition, % at 9.4 µM | S. cerevisiae expressing PfHsp90, BacTiter-Glo ATP, 48 h; yeast lacking PDR1 and PDR3 efflux regulators | 310,000 compounds, 0.32% hits;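 active = every replicate shows inhibition above about 80%, whatever the replicate mean, limit read from the data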;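 note: 0% = DMSO neutral controls and 100% = 20 µM radicicol positive controls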
TIM10 inh: inhibits growth of TIM10 yeast strain; S. cerevisiae TIM10 strain growth, BacTiter-Glo luminescence, 24 h; inhibition, % at 10 µM; 330,000 compounds, 1.4% hits; AID 463195;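 active = inhibition of 40% or more at the single tested concentration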;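 note: wild-type TIM10 isogenic control strain grown at permissive 25 °C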
Rce1 inhib: yeast Ras-converting enzyme inhibition; Q03530; yeast membranes, quenched prenylated peptide cleavage fluorescence; calls only; 290,000 compounds, 0.27% hits; AID 2563;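 active = fall in fluorescence gain of 50% or more versus controls, with final raw signal at or below 3038400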;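 note: plate controls were neutral control wells for no effect and wells lacking membranes for full effect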
Target sequence (Q03530 whole entry, looked up): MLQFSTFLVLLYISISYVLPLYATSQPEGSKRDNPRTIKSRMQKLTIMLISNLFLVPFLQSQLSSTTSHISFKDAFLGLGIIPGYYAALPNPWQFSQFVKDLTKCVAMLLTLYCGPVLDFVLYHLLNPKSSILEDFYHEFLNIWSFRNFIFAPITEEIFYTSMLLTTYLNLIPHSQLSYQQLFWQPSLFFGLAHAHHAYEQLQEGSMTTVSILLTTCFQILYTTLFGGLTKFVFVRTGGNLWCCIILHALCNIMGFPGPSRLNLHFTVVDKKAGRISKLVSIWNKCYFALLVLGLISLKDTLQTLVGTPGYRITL
tim10-1 conf: tim10-1 yeast growth inhibition, confirmed. shares compounds with tim10-1 inh. S. cerevisiae tim10-1 ts strain growth, BacTiter-Glo, 24 h. inhibition, % at 20 µM. 7,400 compounds, 56% hits. AID 463213;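 active = inhibition of yeast growth at or above a set limit in either of two repeat tests at 20 µM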;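 note: tim10-1 mutant grown at permissive 25 °C to find synthetic lethal compounds; 0% = DMSO yeast wells and 100% = medium wells without yeast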
Numbers without * were called inactive; i = inactive; ? = inconclusive; . = no result shown.

SMILES	tim23-1 inh	tim10-1 inh	PfHsp90 yeast 2	TIM10 inh	Rce1 inhib	tim10-1 conf
O=C(Nc1ncc2c(n1)-c1ccccc1CC2)c1ccc(Cl)cc1	46	47*	.	25	i	37*
Cc1ccc([N+](=O)[O-])cc1NC(=S)NC(=O)CC(C)(C)C	41	43*	-8	23	i	26
COc1cc(NC(=O)c2nccnc2N)cc(C(=O)Nc2cccc(C(F)(F)F)c2)c1	19	12	1	6	i	.
CCC(=O)N1CCc2cc(Br)cc(S(=O)(=O)NCc3ccccc3OC)c21	20	20	13	1	i	.
O=C(Cn1nc2n(c1=O)-c1ccccc1SC2)N/N=C/c1ccncc1	0	-4	10	6	i	.
O=C(NCCCn1ccnc1)c1nc(Cn2cc([N+](=O)[O-])cn2)no1	-3	10	-7	-10	i	.
COCCNC(=S)N/N=C(\C)c1cc2ccccc2o1	36	41*	-17	35	i	15
C=CCN=c1scc(-c2ccc(F)cc2)n1/N=C/c1ccccn1	27	41*	-42	35	i	14
O=C(COc1ccc(Cl)cc1Cl)Nc1ccc(S(=O)(=O)NC2=NCCCCC2)cc1	13	44*	11	39	i	39*
CC1CCc2nc(/C(C#N)=C/c3cccnc3)sc2C1 (configuration not stated)	12	42*	-26	27	i	30
C=CC[n+]1c(/C=C2\C=Cc3cc(C)ccc3N2CC)ccc2ccccc21	47	18	13	-1	i	.
CC(C)(C)n1ncc2c(=O)n(CC(=O)N3CCCCC3)cnc21	8	-2	-17	-1	i	.
CCCOC(=O)c1ccc(NS(=O)(=O)c2cccs2)cc1	38	54*	-9	30	i	35*
CC(C)c1nc2oc3c(NCc4cccnc4)ncnc3c2c2c1CCC2	-10	26	-10	10	i	.
COc1ccc(N2CCN(C(=O)COC(=O)CCOc3ccccc3C)CC2)cc1	18	43*	2	27	i	19
Cc1ccc(-c2csc(NC(=O)c3cccc(S(=O)(=O)N4CCN(C)CC4)c3)n2)cc1	12	4	1	28	i	.
COCCNC(=O)/C(C#N)=C/C(C)=C/c1ccccc1	42	53*	5	17	?	42*
Cc1ccc(C)c(OC(=O)c2cccc(S(=O)(=O)N3CCN(C)CC3)c2)c1	34	42*	-17	25	i	18
Cc1ccc(CN(C)C(=O)c2ccc3c(c2)NC(=O)CS3)o1	2	4	9	-17	i	.
COc1ccccc1N1CCN(C(=O)C(=O)c2c(C)[nH]c3ccccc23)CC1	14	23	6	19	i	.
COc1ccc(NC(=O)c2sc3nc(N4CCOCC4)c4c(c3c2N)CC(C(C)C)OC4)c(OC)c1 (configuration not stated)	1	43*	-14	-5	i	4
O=C(c1cc(Br)c(Br)s1)N1CCN(c2ccccn2)CC1	22	19	22	4	i	.
CCSC(=O)CCCCCCCCCCCO	26	40*	12	15	i	36*
COc1ccccc1NC(=O)CSc1nc(=O)n(Cc2ccncc2)c2c1CCCC2	0	-5	20	1	i	.
COc1ccc(CCNC(=O)c2c(-c3ccccc3Cl)noc2C)cc1	5	12	-36	4	i	.
SMILES	tim23-1 inh	tim10-1 inh	PfHsp90 yeast 2	TIM10 inh	Rce1 inhib	tim10-1 conf
COc1cc(/C=C/C(=O)NCCN2CCOCC2)cc(OC)c1OC	3	-2	13	11	i	.
COc1cc2c(cc1OC)CN(CCC(C)c1ccc(Cl)cc1)CC2 (configuration not stated)	-8	-9	2	0	i	.
COc1ccc(NC(=O)CCC(=O)c2ccc(F)cc2)cc1	.	.	-11	.	.	.
C=CCN1/C(=C2/SC(=S)N(C)C2=O)Sc2ccccc21	-6	-1	.	-7	i	.
Cc1c([N+](=O)[O-])c(C(=O)Sc2ccc(Br)cc2)nn1C	24	47*	0	16	i	46*
Cc1ccc(CN2CCSc3ccc(C(=O)N4CCOCC4)cc32)cc1	38	41*	0	4	i	15
O=C(CP(=O)(c1ccccc1)c1ccccc1)Nc1nc2ccc(Cl)cc2s1	15	16	7	19	i	.
Cn1nc(C(F)(F)F)c(-c2ccc(Br)cc2)c1NC(=O)c1ccco1	32	40*	-14	3	i	14
CN(C)S(=O)(=O)N1CCN(c2cc(Cl)ccc2Cl)CC1	28	43*	2	-13	i	20
CC(=O)Nc1ccc(S(=O)(=O)N(C)CC(=O)OCC(=O)N2CCCC2=O)cc1	5	3	.	-4	i	.
CC(C)CC(=O)Nc1ccc(-c2nc3ccccc3c(=O)[nH]2)cc1	12	11	-31	1	i	.
O=C1NC(=O)/C(=C/c2ccccc2OCc2ccccc2)S1	20	46*	6	40	i	37*
Nc1c(N(Cc2ccco2)C(=O)COc2ccccc2)c(=O)[nH]c(=O)n1Cc1ccccc1	12	3	8	9	.	.
Cc1nnnn1/C(=C\c1ccccc1)C(=O)OCC(=O)NC(C)(C)C	45	45*	18	31	i	34*
Cc1ccc(C)c(N2CCN(C(=O)c3ccc(CS(=O)Cc4cccc(Cl)c4)o3)CC2)c1 (configuration not stated)	13	42*	-2	0	i	-11
O=C(Cc1cccs1)N1CCN(S(=O)(=O)c2ccc(Cl)c(C(F)(F)F)c2)CC1	34	21	.	-2	.	.
COc1cc2c(cc1NC(=S)Nc1cccc(C(F)(F)F)c1)oc1ccccc12	40	40*	.	36	i	23
O=C1CCCN1CC(=O)N1CCCC(Nc2cccc(F)c2)C1 (configuration not stated)	-5	-9	4	10	i	.
Clc1cccc(C2Nc3cccc4cccc(c34)N2)c1Cl	48	42*	11	26	i	58*
Fc1ccc(-c2nnc(CN3CCN(c4ncc(C(F)(F)F)cc4Cl)CC3)o2)cc1	31	49*	.	7	i	24
O=C(N1CCCCCC1)n1c(Cc2ccccc2)nc2ccccc21	23	41*	32	36	i	42*
OC(COC(c1ccc(Cl)cc1)c1ccc(Cl)cc1)CN1CCc2ccccc2C1 (configuration not stated)	18	44*	-8	31	i	-3
S=c1[nH]nc(COc2ccccc2)n1/N=C/c1cccc(Br)c1	21	45*	-16	24	i	20
CN(C)S(=O)(=O)c1cc(NC(=O)COC(=O)CC2Sc3ccccc3NC2=O)ccc1Cl (configuration not stated)	11	3	.	-1	.	.
